# Test results as given in publication PMC7862700, “An all-to-all approach to the identification of sequence-specific readers for epigenetic DNA modifications on cytosine”.
# Experiments:
# Test in all cases: DAPPL (digital affinity profiling via proximity ligation, sequencing); 10 mM Tris-HCl pH 7.5, 50 mM NaCl, 1 mM DTT, 4% glycerol, room temperature, 30 min; GST-TFs on glutathione beads, 16-mer random dsDNA library, 0.1% formaldehyde crosslink after washing; high values mean tight binding
# [1] = target: T1, FLI1 (Homo sapiens, UniProt Q01543 1-452); details: protein: recombinant; tags: N-terminal GST; dsDNA, one strand shown
# T1 sequence: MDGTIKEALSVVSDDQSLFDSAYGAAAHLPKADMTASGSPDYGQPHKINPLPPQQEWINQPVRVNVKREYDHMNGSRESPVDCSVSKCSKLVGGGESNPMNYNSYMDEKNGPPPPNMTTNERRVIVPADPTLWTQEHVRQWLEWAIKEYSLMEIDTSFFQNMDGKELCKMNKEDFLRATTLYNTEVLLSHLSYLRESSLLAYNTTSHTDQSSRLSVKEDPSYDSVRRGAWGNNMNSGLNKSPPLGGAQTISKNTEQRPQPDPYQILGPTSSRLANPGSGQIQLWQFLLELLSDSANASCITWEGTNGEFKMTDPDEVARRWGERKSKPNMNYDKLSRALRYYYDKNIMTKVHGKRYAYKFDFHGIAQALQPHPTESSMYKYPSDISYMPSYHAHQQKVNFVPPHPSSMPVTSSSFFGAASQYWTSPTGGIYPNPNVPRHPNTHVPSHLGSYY
# In short: (§1)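 Yeast served to express human transcription factors as GST fusions, which were then captured on glutathione beads and labelled with DNA barcodes. Pooled with a tag-only sample, they were incubated with 200 nmole of a 16-mer random double-stranded DNA library for 30 min at room temperature in Tris/NaCl/DTT/glycerol buffer, washed, crosslinked with 0.1% formaldehyde, ligated by proximity, amplified by PCR and sequenced. Dividing each hexamer's read frequency for a factor by its frequency for the tag-only sample gives the binding signal.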
# [2] = target: T2, ELK1 (Homo sapiens, UniProt P19419 1-428); details: protein: recombinant; tags: N-terminal GST; dsDNA, one strand shown
# T2 sequence: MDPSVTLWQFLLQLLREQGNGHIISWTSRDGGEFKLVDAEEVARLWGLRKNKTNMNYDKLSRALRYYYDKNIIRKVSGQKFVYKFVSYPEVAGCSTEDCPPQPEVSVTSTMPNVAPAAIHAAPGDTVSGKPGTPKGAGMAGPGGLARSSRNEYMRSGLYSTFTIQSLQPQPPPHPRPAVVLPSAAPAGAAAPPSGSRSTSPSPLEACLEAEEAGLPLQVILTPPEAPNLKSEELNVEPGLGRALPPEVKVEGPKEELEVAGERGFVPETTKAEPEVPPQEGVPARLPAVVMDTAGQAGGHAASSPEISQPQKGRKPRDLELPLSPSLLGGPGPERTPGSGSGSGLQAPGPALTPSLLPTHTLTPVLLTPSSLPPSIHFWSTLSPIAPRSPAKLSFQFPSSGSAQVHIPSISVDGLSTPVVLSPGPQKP
# In short: as §1
# [3] = target: T3, GABPA (Homo sapiens, UniProt Q06546 1-454); details: protein: recombinant; tags: N-terminal GST; dsDNA, one strand shown
# T3 sequence: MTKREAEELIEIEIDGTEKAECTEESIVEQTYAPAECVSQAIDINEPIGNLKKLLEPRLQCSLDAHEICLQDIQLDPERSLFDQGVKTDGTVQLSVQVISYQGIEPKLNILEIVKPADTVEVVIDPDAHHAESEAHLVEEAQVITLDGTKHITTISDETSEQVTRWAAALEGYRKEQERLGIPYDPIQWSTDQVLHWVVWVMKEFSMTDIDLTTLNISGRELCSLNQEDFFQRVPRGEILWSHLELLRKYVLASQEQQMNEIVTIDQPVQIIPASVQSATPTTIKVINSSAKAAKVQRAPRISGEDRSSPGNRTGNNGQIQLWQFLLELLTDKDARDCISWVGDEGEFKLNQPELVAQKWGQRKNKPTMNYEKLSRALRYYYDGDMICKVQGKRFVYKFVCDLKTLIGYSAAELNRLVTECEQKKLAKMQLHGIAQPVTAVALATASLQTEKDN
# In short: as §1
# [4] = target: T4, ERG (Homo sapiens, UniProt P11308 1-479); details: protein: recombinant; tags: N-terminal GST; dsDNA, one strand shown
# T4 sequence: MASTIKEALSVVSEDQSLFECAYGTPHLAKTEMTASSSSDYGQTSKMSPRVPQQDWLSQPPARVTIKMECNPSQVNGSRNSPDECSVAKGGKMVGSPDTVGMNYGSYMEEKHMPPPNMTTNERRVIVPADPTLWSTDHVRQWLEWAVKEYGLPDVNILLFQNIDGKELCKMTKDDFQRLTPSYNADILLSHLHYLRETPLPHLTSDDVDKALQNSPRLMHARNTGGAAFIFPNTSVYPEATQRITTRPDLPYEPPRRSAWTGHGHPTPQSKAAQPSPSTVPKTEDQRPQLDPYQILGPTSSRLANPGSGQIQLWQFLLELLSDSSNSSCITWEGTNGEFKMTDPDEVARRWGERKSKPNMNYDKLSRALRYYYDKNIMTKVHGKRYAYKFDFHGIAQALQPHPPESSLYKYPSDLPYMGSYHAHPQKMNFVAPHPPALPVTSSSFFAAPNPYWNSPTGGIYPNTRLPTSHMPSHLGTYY
# In short: as §1
# [5] = target: ELF1 (Homo sapiens, UniProt P32519 1-619); details: protein: recombinant; tags: N-terminal GST; dsDNA, one strand shown
# ELF1, sequence (P32519 whole entry): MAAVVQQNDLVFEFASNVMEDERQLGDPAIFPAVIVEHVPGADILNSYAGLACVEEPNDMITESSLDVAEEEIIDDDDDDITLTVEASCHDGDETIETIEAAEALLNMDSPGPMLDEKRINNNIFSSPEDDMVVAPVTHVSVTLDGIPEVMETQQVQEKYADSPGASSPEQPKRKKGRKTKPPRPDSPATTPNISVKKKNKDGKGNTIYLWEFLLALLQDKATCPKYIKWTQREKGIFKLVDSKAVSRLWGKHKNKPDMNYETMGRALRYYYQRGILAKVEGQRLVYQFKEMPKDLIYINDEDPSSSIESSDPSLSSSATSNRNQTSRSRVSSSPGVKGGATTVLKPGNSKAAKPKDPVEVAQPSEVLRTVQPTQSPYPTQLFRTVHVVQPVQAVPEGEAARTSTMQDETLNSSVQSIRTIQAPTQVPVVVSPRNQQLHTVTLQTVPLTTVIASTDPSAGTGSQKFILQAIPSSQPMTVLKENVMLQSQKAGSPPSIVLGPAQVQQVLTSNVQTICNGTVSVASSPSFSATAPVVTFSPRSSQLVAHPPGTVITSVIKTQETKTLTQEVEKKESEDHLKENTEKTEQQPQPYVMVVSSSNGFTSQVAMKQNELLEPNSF
# In short: as §1
# [6] = target: T5, EHF (Homo sapiens, UniProt Q9NZC4 1-300); details: protein: recombinant; tags: N-terminal GST; dsDNA, one strand shown
# T5 sequence: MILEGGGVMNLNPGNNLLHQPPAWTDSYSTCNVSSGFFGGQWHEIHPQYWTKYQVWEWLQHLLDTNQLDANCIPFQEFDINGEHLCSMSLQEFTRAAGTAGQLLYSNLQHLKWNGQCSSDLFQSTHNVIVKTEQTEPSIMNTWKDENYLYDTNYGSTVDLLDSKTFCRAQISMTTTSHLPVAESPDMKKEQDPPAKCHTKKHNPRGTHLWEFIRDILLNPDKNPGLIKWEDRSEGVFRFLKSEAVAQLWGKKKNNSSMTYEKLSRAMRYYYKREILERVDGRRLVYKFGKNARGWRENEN
# In short: as §1
# [7] = target: SPI1 (Homo sapiens, UniProt P17947 1-270); details: protein: recombinant; tags: N-terminal GST; dsDNA, one strand shown
# In short: as §1
# [8] = target: SPIB (Homo sapiens, UniProt Q01892 1-262); details: protein: recombinant; tags: N-terminal GST; dsDNA, one strand shown
# SPIB, sequence (Q01892 whole entry): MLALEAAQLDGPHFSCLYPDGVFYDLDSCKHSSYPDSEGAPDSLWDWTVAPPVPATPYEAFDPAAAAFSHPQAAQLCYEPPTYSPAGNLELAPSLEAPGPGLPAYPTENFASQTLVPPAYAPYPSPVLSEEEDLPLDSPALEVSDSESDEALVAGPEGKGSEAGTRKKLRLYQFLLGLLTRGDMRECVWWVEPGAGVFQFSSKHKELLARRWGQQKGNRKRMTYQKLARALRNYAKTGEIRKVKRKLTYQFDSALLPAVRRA
# In short: as §1
# [9] = target: T6, ELK3 (Homo sapiens, UniProt P41970 1-407); details: protein: recombinant; tags: N-terminal GST; dsDNA, one strand shown
# T6 sequence: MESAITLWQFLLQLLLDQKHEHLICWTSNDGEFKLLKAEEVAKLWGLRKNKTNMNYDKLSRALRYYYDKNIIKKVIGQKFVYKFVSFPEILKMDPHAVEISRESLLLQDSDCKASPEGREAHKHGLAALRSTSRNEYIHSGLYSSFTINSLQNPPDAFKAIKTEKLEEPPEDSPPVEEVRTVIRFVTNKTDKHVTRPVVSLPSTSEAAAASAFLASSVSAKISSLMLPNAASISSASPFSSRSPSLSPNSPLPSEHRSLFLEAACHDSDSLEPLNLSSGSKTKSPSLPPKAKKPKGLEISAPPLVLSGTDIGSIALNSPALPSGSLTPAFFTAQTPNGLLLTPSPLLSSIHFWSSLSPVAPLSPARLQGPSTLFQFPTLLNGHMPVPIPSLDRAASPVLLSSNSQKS
# In short: as §1
# [10] = target: T7, FEV (Homo sapiens, UniProt Q99581 1-238); details: protein: recombinant; tags: N-terminal GST; dsDNA, one strand shown
# T7 sequence: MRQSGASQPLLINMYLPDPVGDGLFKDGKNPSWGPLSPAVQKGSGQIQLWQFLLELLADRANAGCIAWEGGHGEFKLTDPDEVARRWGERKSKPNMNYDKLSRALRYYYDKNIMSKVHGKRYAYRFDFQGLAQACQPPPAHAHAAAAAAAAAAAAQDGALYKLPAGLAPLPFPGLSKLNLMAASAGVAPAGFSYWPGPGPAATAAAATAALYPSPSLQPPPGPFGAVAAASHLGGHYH
# In short: as §1
# [11] = target: ETV5 (Homo sapiens, UniProt P41161 1-510); details: protein: recombinant; tags: N-terminal GST; dsDNA, one strand shown
# ETV5, sequence (P41161 whole entry): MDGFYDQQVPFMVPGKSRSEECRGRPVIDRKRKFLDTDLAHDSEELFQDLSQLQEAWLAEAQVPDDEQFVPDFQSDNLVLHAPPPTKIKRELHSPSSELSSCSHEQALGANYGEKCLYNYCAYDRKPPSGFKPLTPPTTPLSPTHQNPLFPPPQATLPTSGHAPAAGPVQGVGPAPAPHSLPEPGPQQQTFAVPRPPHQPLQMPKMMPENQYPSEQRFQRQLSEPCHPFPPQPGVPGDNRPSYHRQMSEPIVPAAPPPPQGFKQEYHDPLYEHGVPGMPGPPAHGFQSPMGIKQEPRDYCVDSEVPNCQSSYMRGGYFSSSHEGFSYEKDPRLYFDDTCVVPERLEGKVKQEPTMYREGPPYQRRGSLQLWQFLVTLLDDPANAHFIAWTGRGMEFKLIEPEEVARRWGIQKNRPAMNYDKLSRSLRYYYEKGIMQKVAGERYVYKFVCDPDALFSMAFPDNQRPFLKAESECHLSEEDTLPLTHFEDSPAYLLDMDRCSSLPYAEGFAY
# In short: as §1
# [12] = target: HSF1 (Homo sapiens, UniProt Q00613 1-529); details: protein: recombinant; tags: N-terminal GST; chain copies: 3; dsDNA, one strand shown
# HSF1, sequence (Q00613 whole entry): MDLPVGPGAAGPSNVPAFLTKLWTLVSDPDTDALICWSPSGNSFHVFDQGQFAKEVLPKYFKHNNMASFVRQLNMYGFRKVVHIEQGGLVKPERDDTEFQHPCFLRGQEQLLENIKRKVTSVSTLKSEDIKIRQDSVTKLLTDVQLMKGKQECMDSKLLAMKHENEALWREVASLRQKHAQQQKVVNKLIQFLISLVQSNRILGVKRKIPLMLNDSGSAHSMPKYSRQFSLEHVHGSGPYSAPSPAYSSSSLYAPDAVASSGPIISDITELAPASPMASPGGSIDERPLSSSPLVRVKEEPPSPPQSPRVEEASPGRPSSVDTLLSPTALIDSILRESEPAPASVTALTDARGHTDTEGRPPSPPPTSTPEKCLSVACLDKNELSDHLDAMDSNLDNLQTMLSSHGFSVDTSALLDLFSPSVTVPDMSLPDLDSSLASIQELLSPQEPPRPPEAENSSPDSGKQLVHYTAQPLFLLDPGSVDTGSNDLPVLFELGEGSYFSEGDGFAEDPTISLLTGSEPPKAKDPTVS
# In short: as §1
# [13] = target: T8, SPIC (Homo sapiens, UniProt Q8N5J4 1-248); details: protein: recombinant; tags: N-terminal GST; dsDNA, one strand shown
# T8 sequence: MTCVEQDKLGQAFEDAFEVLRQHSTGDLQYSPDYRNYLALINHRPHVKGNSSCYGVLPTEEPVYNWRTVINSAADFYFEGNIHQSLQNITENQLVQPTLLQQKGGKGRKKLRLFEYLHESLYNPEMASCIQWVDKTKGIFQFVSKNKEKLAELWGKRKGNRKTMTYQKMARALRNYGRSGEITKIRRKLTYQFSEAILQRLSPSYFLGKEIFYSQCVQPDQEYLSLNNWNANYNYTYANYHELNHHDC
# In short: as §1
# [14] = target: ELF4 (Homo sapiens, UniProt Q99607 1-663); details: protein: recombinant; tags: N-terminal GST; dsDNA, one strand shown
# ELF4, sequence (Q99607 whole entry): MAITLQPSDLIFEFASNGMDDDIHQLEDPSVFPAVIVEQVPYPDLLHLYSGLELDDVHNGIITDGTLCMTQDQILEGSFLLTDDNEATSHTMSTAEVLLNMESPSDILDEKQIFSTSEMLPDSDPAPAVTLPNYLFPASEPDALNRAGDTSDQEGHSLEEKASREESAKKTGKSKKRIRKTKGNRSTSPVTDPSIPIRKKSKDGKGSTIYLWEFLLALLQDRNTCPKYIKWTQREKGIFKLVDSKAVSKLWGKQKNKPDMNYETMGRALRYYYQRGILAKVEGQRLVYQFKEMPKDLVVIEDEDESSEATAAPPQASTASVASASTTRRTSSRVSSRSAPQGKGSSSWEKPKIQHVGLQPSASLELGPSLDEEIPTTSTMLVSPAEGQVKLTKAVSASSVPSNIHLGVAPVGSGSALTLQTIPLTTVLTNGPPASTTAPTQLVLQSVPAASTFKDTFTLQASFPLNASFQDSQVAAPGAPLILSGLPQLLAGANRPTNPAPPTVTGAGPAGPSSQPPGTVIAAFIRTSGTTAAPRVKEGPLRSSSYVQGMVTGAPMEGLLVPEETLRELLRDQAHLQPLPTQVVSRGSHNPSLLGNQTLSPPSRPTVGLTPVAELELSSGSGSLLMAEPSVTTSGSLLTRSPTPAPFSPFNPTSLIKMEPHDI
# In short: as §1
# [15] = target: T9, ELK4 (Homo sapiens, UniProt P28324-2 1-405); details: protein: recombinant; tags: N-terminal GST; dsDNA, one strand shown
# T9 sequence: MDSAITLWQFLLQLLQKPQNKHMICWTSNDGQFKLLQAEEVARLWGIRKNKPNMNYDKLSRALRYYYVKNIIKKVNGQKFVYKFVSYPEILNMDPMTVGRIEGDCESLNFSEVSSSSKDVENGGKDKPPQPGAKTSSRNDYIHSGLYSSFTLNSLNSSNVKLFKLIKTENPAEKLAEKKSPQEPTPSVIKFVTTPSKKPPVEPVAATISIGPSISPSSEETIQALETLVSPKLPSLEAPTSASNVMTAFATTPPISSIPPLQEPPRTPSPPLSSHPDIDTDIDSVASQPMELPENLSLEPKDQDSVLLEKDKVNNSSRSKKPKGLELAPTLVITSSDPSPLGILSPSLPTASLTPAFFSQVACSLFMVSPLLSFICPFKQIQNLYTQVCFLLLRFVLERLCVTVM
# In short: as §1
# [16] = target: T10, ETV2 (Homo sapiens, UniProt O00321 1-342); details: protein: recombinant; tags: N-terminal GST; dsDNA, one strand shown
# T10 sequence: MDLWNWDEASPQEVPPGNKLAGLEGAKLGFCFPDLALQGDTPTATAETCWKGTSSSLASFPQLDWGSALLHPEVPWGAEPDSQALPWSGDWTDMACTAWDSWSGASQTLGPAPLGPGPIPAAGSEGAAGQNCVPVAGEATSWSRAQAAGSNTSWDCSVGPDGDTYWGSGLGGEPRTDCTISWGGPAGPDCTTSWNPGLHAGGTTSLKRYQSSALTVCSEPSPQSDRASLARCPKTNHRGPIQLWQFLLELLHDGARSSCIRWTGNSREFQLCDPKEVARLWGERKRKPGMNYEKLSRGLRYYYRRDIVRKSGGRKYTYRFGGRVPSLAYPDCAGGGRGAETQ
# In short: as §1
# [17] = target: T11, ELF3 (Homo sapiens, UniProt P78545 1-371); details: protein: recombinant; tags: N-terminal GST; dsDNA, one strand shown
# T11 sequence: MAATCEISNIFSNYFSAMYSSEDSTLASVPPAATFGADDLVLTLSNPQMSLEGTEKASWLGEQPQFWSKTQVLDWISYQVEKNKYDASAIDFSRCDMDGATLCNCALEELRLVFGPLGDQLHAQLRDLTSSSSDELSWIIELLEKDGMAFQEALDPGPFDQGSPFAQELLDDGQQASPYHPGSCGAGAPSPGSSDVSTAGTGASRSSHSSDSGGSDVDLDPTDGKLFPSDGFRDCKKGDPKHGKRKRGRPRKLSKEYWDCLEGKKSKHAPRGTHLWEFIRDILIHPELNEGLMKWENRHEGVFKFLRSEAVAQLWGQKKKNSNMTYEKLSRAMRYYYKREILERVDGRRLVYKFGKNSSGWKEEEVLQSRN
# In short: as §1
# [18] = target: CRX (Homo sapiens, UniProt O43186 1-299); details: protein: recombinant; tags: N-terminal GST; dsDNA, one strand shown
# CRX, sequence (O43186 whole entry): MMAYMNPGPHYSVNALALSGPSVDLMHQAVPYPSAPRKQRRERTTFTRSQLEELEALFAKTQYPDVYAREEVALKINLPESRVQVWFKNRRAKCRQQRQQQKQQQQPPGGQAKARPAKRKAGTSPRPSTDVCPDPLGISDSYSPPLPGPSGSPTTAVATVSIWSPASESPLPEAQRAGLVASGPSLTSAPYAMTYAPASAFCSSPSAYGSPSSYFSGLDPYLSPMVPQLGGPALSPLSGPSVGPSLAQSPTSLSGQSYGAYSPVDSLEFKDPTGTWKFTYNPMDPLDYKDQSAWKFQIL
# In short: as §1
# [19] = target: ETV1 (Homo sapiens, UniProt P50549 1-477); details: protein: recombinant; tags: N-terminal GST; dsDNA, one strand shown
# ETV1, sequence (P50549 whole entry): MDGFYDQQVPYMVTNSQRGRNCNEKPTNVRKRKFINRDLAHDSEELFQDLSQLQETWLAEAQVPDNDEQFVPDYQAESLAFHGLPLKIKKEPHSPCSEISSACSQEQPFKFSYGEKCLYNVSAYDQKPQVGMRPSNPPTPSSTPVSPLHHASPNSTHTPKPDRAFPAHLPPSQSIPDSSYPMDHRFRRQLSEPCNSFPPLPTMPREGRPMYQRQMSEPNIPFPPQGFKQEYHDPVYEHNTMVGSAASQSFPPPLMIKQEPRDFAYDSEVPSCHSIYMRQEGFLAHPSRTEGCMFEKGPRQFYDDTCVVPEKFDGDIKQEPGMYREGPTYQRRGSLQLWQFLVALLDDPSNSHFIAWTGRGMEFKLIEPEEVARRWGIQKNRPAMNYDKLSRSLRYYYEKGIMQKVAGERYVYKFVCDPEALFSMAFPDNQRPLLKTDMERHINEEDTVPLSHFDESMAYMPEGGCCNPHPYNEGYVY
# In short: as §1
sequence,measurement,setting,value
TAATCA,binding signal,[1],"1.17 fold enrichment (6-mer frequency, TF over GST control)"
same,binding signal,[2],"1.14 fold enrichment (6-mer frequency, TF over GST control)"
same,binding signal,[3],"1.25 fold enrichment (6-mer frequency, TF over GST control)"
same,binding signal,[4],"1.07 fold enrichment (6-mer frequency, TF over GST control)"
same,binding signal,[5],"1.16 fold enrichment (6-mer frequency, TF over GST control)"
same,binding signal,[6],"1.08 fold enrichment (6-mer frequency, TF over GST control)"
same,binding signal,[7],"1.07 fold enrichment (6-mer frequency, TF over GST control)"
same,binding signal,[8],"1.16 fold enrichment (6-mer frequency, TF over GST control)"
same,binding signal,[9],"1.09 fold enrichment (6-mer frequency, TF over GST control)"
same,binding signal,[10],"1.13 fold enrichment (6-mer frequency, TF over GST control)"
same,binding signal,[11],"1.18 fold enrichment (6-mer frequency, TF over GST control)"
same,binding signal,[12],"1.64 fold enrichment (6-mer frequency, TF over GST control)"
same,binding signal,[13],"1.26 fold enrichment (6-mer frequency, TF over GST control)"
same,binding signal,[14],"1.11 fold enrichment (6-mer frequency, TF over GST control)"
same,binding signal,[15],"1.32 fold enrichment (6-mer frequency, TF over GST control)"
same,binding signal,[16],"1.27 fold enrichment (6-mer frequency, TF over GST control)"
same,binding signal,[17],"1.18 fold enrichment (6-mer frequency, TF over GST control)"
same,binding signal,[18],"2.51 fold enrichment (6-mer frequency, TF over GST control)"
same,binding signal,[19],"1.14 fold enrichment (6-mer frequency, TF over GST control)"
